Rev-erbA mod = modulators of human Rev-erb alpha DNA binding; P20393; Rev-erbα–FITC-DNA binding, fluorescence polarization, 90 min; activity, % at 10 µM; hit rate 0.79% among 370,000;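 active means activity above about 14%, limit read from the data; passing the limit was not always enough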;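 further: 0% = DMSO wells with 35 nM protein and 100% = DMSO wells with 750 nM protein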
NPR1 activator = GC-A (human) enzyme activation; HEK293 GC-A cells, cGMP TR-FRET, EC30 ANP; 0% at EC30 ANP, 100% saturating ANP; activation, % at 10 µM; hit rate 0.14% among 370,000; P16066; in the data active means activation above about 40%
Target sequence (P16066 whole entry, looked up): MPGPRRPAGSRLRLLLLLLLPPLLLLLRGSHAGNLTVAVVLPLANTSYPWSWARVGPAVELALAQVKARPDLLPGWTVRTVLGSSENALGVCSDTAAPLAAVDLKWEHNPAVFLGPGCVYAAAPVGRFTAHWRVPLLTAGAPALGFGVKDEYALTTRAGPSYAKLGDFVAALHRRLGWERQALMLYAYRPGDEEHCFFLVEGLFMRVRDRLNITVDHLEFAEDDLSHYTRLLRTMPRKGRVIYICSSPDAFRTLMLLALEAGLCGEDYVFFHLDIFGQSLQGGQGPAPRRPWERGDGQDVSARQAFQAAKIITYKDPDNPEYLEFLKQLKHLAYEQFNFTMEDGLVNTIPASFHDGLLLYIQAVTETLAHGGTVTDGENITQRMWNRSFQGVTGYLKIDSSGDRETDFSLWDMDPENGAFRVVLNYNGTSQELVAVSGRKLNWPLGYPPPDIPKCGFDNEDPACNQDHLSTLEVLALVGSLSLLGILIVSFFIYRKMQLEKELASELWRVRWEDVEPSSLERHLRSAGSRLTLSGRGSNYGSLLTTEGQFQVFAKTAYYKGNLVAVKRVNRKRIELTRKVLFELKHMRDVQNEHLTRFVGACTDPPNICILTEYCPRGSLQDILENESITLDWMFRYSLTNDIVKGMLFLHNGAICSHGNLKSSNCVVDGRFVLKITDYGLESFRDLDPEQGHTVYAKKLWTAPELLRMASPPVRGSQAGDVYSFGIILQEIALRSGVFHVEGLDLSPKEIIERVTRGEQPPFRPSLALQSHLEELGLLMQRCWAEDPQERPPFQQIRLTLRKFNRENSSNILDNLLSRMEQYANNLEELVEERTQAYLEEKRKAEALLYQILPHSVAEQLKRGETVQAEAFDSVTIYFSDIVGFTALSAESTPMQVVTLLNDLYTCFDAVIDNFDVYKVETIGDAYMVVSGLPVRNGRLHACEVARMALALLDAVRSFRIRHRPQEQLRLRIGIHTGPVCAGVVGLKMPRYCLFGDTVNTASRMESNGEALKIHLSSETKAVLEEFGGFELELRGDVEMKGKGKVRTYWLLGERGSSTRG
V-ATPase pH = yeast V-ATPase proton transport regulation by pHLuorin. S. cerevisiae, pHLuorin cytosolic pH fluorescence. response, % at 10 µM. hit rate 0.37% among 350,000; in the data active means response mostly above about 7.3%, no sharp cut-off; inactive means mostly below about 5.4%; further: actives read high
NPR2 activator = GC-B (human) receptor activation | P20594 | HEK293-GC-B cells, CNP EC30, cGMP TR-FRET; 0% at EC30 CNP, 100% saturating CNP | activation, % at 10 µM | hit rate 0.11% among 370,000 | AID 1920062;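 active means activation at 10 µM reaching about 35% in either raw or pattern-adjusted values, limit read from the data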
PG9 Ab binder = PG9 antibody binding by small molecule; inhibition, % at 6.7 µM; hit rate 0.43% among 360,000; TR-FRET gp120-PG9 antibody binding; AID 624416; in the data active means inhibition above about 8.5%
Rev-erbA confirm = confirmation of modulators of human Rev-erb alpha DNA binding. shares compounds with Rev-erbA mod. Rev-erb alpha FITC-DNA binding, fluorescence polarization, 90 min. activation, % at 25 µM. hit rate 61% among 3,000. AID 1259319;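 active means activation at or above a set limit, or at least 3 SD above the negative control mean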;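 further: 0% = 35 nM protein with DMSO and 100% = 750 nM protein high control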
RORg DNA counter = affects RORgamma DNA binding in a Rev-erb alpha counter-screen | shares compounds with Rev-erbA mod | purified RORgamma protein-FITC-DNA binding, fluorescence polarization | IC50, µM | hit rate 8% among 910 | AID 1259320;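 active means Compounds whose fitted half-maximal concentration for disrupting protein-DNA binding is below 10 micromolar; the record names Rev-erb in its text, so the target is in doubt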
Numbers without * were called inactive; i = inactive; . = no result given; ! = not active in a repeat. An excerpt weighted towards active compounds, which were near 1.6% of everything screened.

SMILES | Rev-erbA mod | NPR1 activator | V-ATPase pH | NPR2 activator | PG9 Ab binder | Rev-erbA confirm | others
CCN(CC)c1ccc(/C=C/c2cccc[n+]2C)c(OC)c1 | 53* | -14 | 3 | -14 | -28 | 56* | RORg DNA counter=>40
Cc1cc(C)cc(NC(=O)CSc2nnc(-c3ccncc3)o2)c1 | 0 | -9 | 1 | -5 | 1 | .
Cc1ccc(C)c2sc(N3CCN(C(=O)c4ccc([N+](=O)[O-])o4)CC3)nc12 | -1 | -9 | -5 | -10 | 1 | .
Cc1ccc(-c2nn3c(C)nnc3s2)cc1NC(=O)c1ccc(-c2ccc(Cl)cc2Cl)o1 | 124* | -7 | -1 | -7 | 1 | 186* | RORg DNA counter=i
O=C(c1cc2cc(Cl)ccc2[nH]1)N1CCN(c2ccccc2F)CC1 | 1 | -4 | -1 | -4 | 2 | .
O=C(Cn1c(=O)n2ncnc2c2c3c(sc21)CCCC3)c1ccccc1 | 5 | 14 | 4 | 5 | 0 | .
Cc1nc(NC(=O)c2ccc(OCC(C)C)cc2)sc1Cc1ccc2c(c1)OCO2 | -1 | -3 | 2 | 4 | -1 | .
Nc1[nH]c(C(=O)c2ccccc2)c(-c2ccccc2[N+](=O)[O-])c1C(=O)NCCc1c[nH]c2ccccc12 | -1 | -4 | . | -7 | 1 | .
CCN(CC)CCNC(=O)c1ccc(NC(=O)c2cccc(S(=O)(=O)Nc3ccc(C)cc3)c2)cc1 | 0 | -4 | 2 | 1 | 1 | .
c1ccc(Oc2nnc(-c3cccs3)c3ccccc23)cc1 | 26* | -3 | -1 | 6 | -3 | 11
CCOC(=O)Nc1ccc2c(COC(=O)CNS(=O)(=O)c3ccc(NC(C)=O)cc3)cc(=O)oc2c1 | 54* | 9 | 0 | 3 | 6 | 35* | RORg DNA counter=>40
CCCCCCCCN1C(=O)[C@@H](CC(=O)N2CCCC2)C[C@@]2(C(=O)OC)C1=C[C@H](COCc1ccccc1)O[C@@H]2C | -10 | -2 | . | -1 | . | .
Cc1ccc(NC(=O)CSc2nc3ccccc3c3nc4ccccc4n23)cc1 | 58* | 2 | 3 | -1 | 3 | 10
COC(=O)c1c(C)[nH]c(C(=O)/C=C/c2ccc(C)cc2)c1C | 26* | -1 | -3 | 2 | 3 | 0
CSc1cc(-c2ccc(Cl)cc2)n(Cc2ccccc2)c(=O)c1C#N | 32* | 10 | 3 | 7 | -4 | 14
Cc1ccc(-n2c(Cc3cccs3)nnc2SCC(=O)Nc2cccc3ccccc23)cc1 | -1 | -12 | . | -12 | . | .
CCOC(=O)C1=C(C#N)C(C(=O)OCC)c2ncccc21 (stereo unspecified) | 34* | -5 | 1 | 1 | 2 | 22*
COC(=O)C1CN(Cc2cn(Cc3ccc(C)cc3)nn2)CCS(=O)(=O)N1Cc1ccc(Cl)cc1 (stereo unspecified) | 0 | -8 | . | -1 | . | .
COC(=O)C1[C@H]2C[C@H]3c4[nH]c5ccccc5c4CCN3C[C@@H]2CC[C@@H]1O (stereo partly specified) | -3 | . | . | . | . | .
Cc1ccc(-n2c(SCC(=O)Nc3ccc(Oc4ccccc4)cc3)nnc2-c2ccco2)cc1 | -5 | -2 | . | -8 | . | .
CCCC/C=C1/[C@H](c2ccc(Cl)cc2)N(Cc2ccc3c(c2)OCO3)C2=N[C@H](c3ccccc3)CC(=O)N21 | -2 | -1 | . | 3 | . | .
Cc1nc(N2CCN(c3ccccn3)CC2)c2c(C)c(C(=O)N3CCN(c4ccc(F)cc4)CC3)sc2n1 | 20* | 0 | 0 | 3 | -1 | 7
COc1ccc(OC)c(NC(=O)c2sc3nc(Cc4ccccc4)cc(C(F)(F)F)c3c2N)c1 | 82* | 13 | -2 | 0 | -1 | 29*
Cc1ccc(-c2nc(NC(=O)CSc3cc(C)c4ccccc4n3)ns2)cc1 | 499* | 1 | 0 | 6 | 0 | 61* | RORg DNA counter=>40
O=C(OCC(=O)N1CCCc2ccccc21)c1cc(Cl)ccc1O | 24* | -3 | 2 | 5 | 1 | -5
SMILES | Rev-erbA mod | NPR1 activator | V-ATPase pH | NPR2 activator | PG9 Ab binder | Rev-erbA confirm | others
O=C(Nc1nc2c(Cl)cccc2s1)C1CC1 | -4 | 37 | -2 | -1 | 0 | .
C[C@H]1CCCC(=O)N[C@@H](c2ccccc2)[C@@H](C)CCCC(=O)N[C@H]1c1ccccc1 | -4 | 4 | . | -9 | . | .
COc1cccc(-c2nc(N3CCCCC3)c3ccccc3n2)c1O | 0 | -20 | 7 | -10 | 1 | .
Cc1ccc(-n2c(COc3ccccc3)nnc2SCC(=O)Nc2ccc3c(c2)OCO3)cc1 | -2 | -7 | . | -5 | . | .
O=S(=O)(O)OC[C@H]1O[C@@](COS(=O)(=O)O)(O[C@H]2O[C@H](COS(=O)(=O)O)[C@@H](OS(=O)(=O)O)[C@H](OS(=O)(=O)O)[C@H]2OS(=O)(=O)O)[C@@H](OS(=O)(=O)O)[C@@H]1OS(=O)(=O)O | -3 | . | . | . | . | .
COCCCN1C(=O)[C@H](CC(=O)NCc2ccc(OC)c(OC)c2)[C@]2(C(=O)OC)CCCCC=C12 | -1 | 5 | . | -12 | . | .
CC(=O)c1cc(-c2ccccc2)n(CC(=O)NCc2ccc(Cl)cc2)c1C | 24* | -4 | . | -6 | . | 16*
Nc1nc(SCC(=O)Nc2ccccc2)nc2nc3c(cc12)CCCC3 | 6 | 6 | 1 | 10 | -1 | .
Cc1nc(SCc2nc3c(F)cccc3[nH]2)c2oc3ccccc3c2n1 | 30* | -1 | 2 | 2 | 5 | 39* | RORg DNA counter=>40
COC(=O)c1ccc2nc(Nc3nc4ccc(F)cc4s3)sc2c1 | 48* | 7 | -1 | 3 | 2 | 54*
CCOc1ccc(NC(=O)CCSc2ccc3ccccc3n2)cc1 | 82* | -7 | 0 | 1 | -1 | 46* | RORg DNA counter=>40
CCCn1c(NC(=O)c2ccc(Br)cc2)nc2ccccc21 | 32* | 0 | 0 | -3 | -1 | 22*
Cc1ccc(NC(=O)CSc2nc3ccccc3nc2N2CCOCC2)c(C)c1 | 38* | -12 | -3 | -11 | 4 | 40* | RORg DNA counter=>40
CCn1c(C)c(C2=CCN(S(=O)(=O)c3ccccc3)CC2)c2ccccc21 | 28* | 1 | -3 | -4 | 1 | 26*
CCC(c1ccc(O)cc1)C(CC)c1ccc(O)cc1 (stereo unspecified) | 34*! | 5 | -5 | 9 | 0 | 41* | RORg DNA counter=>40
O=C(CN1C(=O)CCC1=O)Nc1nc2c(F)cc(F)cc2s1 | 0 | 36 | -1 | 2 | 0 | .
CCOC(=O)c1c(NC(=O)c2ccc(S(=O)(=O)N3CCOCC3)cc2)sc2c1CC(C)(C)NC2(C)C | 42* | 1 | 3 | 0 | 1 | 8
CCOc1ccc(C(=O)Nc2cc(C)c3c(=O)oc4ccccc4c3n2)cc1 | 55* | 20 | -1 | 2 | 0 | 18*
COc1ccccc1CNC(=O)CSc1nc(N)c(C#N)c(-c2cccs2)c1C#N | 35* | -15 | -1 | -8 | 1 | 25*
O=C(Cc1ccccc1)N1CCN(C(=O)c2ccc([N+](=O)[O-])cc2)CC1 | 6 | -2 | -1 | 1 | 0 | .
CCC(C)NC(=O)CSc1nnc(-c2cc(OC)c(OC)c(OC)c2)o1 (stereo unspecified) | 0 | -1 | . | -6 | . | .
